# Screening data (PubChem)
# AI-2 QS modul = modulates the Vibrio harveyi AI-2 quorum sensing system; Vibrio harveyi JMH597 AI-2 luminescence/OD600 ratio, 9 h; stronger effect = lower value; strain lacks LuxN and CqsS sensors; 0 = neutral-control median; activity change, % at 7.5 µM; 300,000 compounds, 0.4% hits; AID 2094; in the data active means activity change below about -75%, passing the limit was not always enough;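 further: luminescence divided by OD600 gain over 9 h not by final OD600 alone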
# S1P4 ag = agonists of human S1P4 receptor. S1P4-expressing cell line, agonist reporter assay. 220,000 compounds, 0.35% hits. activation, % at 4.98 µM. O95977. AID 1509; in the data active means activation above about 11%;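 further: 0% = DMSO vehicle and 100% = reference agonist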
# Target sequence (O95977 whole entry, looked up): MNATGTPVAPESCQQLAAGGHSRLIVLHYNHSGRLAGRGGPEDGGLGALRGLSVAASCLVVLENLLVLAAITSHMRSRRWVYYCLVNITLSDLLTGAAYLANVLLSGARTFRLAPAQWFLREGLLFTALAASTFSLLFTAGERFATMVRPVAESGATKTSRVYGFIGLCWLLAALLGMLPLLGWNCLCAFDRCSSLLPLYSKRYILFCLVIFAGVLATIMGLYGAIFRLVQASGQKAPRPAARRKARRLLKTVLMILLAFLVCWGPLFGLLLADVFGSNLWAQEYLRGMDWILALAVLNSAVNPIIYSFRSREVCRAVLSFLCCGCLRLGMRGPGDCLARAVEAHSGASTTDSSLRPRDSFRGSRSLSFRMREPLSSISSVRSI
# S1P3 antag = blocks the human S1P3 receptor. CHO S1P3 NFAT-BLA reporter, FRET fluorescence, antagonist mode. Q99500. 170,000 compounds, 0.27% hits. inhibition, % at 4.98 µM;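 active means inhibition above the plate cutoff, the mean inhibition of test wells on that plate plus 3 SD, cut at about 28% in these data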;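 further: cells challenged with S1P at its EC80 of 0.8 µM; blue over green emission ratio from cleaved BLA substrate after 4 h stimulation; 0% = S1P-stimulated wells and 100% = unstimulated DMSO-only wells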
# S1P4 antag = blocks the human S1P4 receptor; 220,000 compounds, 0.26% hits; S1P4-expressing cells, antagonist mode, reporter read-out; inhibition, % at 4.98 µM; AID 1510; in the data active means inhibition above about 29%;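 further: 0% = wells stimulated with agonist and 100% = vehicle wells without agonist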
# Hsp70 act = switches on Hsp70 transcription | HeLa Hsp70 promoter luciferase reporter, luminescence; scaled: vehicle 0, proteasome-inhibitor control 100% | activation, % at 10 µM | 200,000 compounds, 0.04% hits | AID 1203;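 active means activation above the mean across all tested compounds plus 3 SD, cutoff set per campaign, cut at about 5.5% in these data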;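 further: 100% = MG132 at 30 µM as the positive control and 0% = DMSO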
# Active calls of the source: *; . = no result given. An excerpt weighted towards active compounds, which were near 0.97% of everything screened.
SMILES,AI-2 QS modul,S1P4 ag,S1P3 antag,S1P4 antag,Hsp70 act
COc1cccc(-c2cc(C(=O)N3CCN(C(=O)c4ccco4)CC3)on2)c1,15,.,.,.,.
COCCn1c(=S)[nH]c2cc(C(=O)N3CCc4ccccc43)ccc2c1=O,-78*,-2,.,-60,0
CCCNC(=O)c1nnsc1S(=O)(=O)c1ccc(Cl)cc1,.,-3,-2,64*,0
O=C(OCC(=O)N1CCCC1=O)c1ccc(Cl)cc1[N+](=O)[O-],-81*,.,.,.,.
CCCCC(=O)/C=C/n1c(=S)oc2ccccc21,-90*,1,-11,-14,0
CCCCOc1ccc(-c2nc(=S)[nH][nH]2)cc1,-89*,-2,.,-21,0
CC(C)c1ccc2c(c1)C1(NN=C(c3ccccc3)S1)C(=O)N2 (stereo not drawn),-91*,0,.,-5,1
C/C(=C\C(=O)OCCCCCCCCC(=O)O)C[C@@H]1OC[C@H](C[C@@H]2O[C@H]2[C@@H](C)[C@H](C)O)[C@@H](O)[C@H]1O,-173*,.,.,.,.
CN1CCN(C(c2ccc(Cl)cc2)c2cc(Cl)c3cccnc3c2O)CC1 (stereo not drawn),-122*,.,.,.,.
CCOCCCNC(=O)/C(C#N)=C/c1ccc([N+](=O)[O-])o1,-83*,1,-9,1,0
CCOC(=O)c1sc2nc(NC(=O)c3cccs3)sc2c1C,.,.,70*,.,.
CCOC(=O)C1(CCc2ccccc2)CCN(Cc2cccc3nccnc23)CC1,8,0,0,4,0
COc1cccc2c1OC1(CCN(C(C)C)CC1)N1N=C(c3cccnc3)CC21 (stereo not drawn),21,-1,3,-5,.
O=C(Cc1ccccc1F)Nc1ccc(S(=O)(=O)Nc2ncccn2)cc1,-76*,.,.,.,.
O=C(Cn1c(=O)sc2ccccc21)Nc1ccccc1,13,-1,.,18,0
COc1ccc(-c2nc(-c3ccccc3OC)no2)cc1OC,34,1,54*,24,0
CCn1c(CNC(=O)Cc2ccc(OC)cc2)nnc1SCC(=O)Nc1nccs1,4,2,60*,-24,0
COc1ccc(C(=O)NC2CCCc3ccccc32)cc1 (stereo not drawn),13,.,.,.,.
COC(=O)[C@@H]1CCCN1C(=O)CCc1nnc(C2CCCCC2)o1,10,1,-11,-19,0
CN(NC(=O)Nc1ccc(Cl)cc1)c1ncc(C(F)(F)F)cc1Cl,8,-1,.,-5,0
COc1cc(NS(=O)(=O)c2ccc(-c3ccc(=O)[nH]n3)o2)cc(OC)c1OC,34,.,.,.,.
CCCNC(=O)c1nnsc1S(=O)c1ccc(Cl)cc1 (stereo not drawn),15,-1,-4,77*,0
COc1cc(CNc2ncnc3c2[nH]c2ccc(C)cc23)cc(OC)c1,17,0,14,1,.
Nc1nc(SCC(=O)NCCc2ccccc2)[nH]c(=O)c1-c1ccccc1,19,4,-15,-10,1
CC(=O)Nc1ccc(CN2CCN(CCc3ccccc3)C(CCO)C2)cc1 (stereo not drawn),19,0,-1,0,0
SMILES,AI-2 QS modul,S1P4 ag,S1P3 antag,S1P4 antag,Hsp70 act
COc1c(C)cc(C(=O)C2CCCN(C(=O)c3snnc3C)C2)cc1C (stereo not drawn),16,2,1,-19,0
CCC(=O)NC(=S)Nc1cccc(C(C)=O)c1,-62,2,.,8,0
CCCCSc1nnc(-c2c[nH]c3ccccc23)n1C,27,1,101*,3,0
CN1CCN(C(c2ccc(C(F)(F)F)cc2)c2cc(Cl)c3cccnc3c2O)CC1 (stereo not drawn),-85*,.,.,.,.
CC1CCCCN1C(=O)Cn1cc(C(=O)c2ccco2)c2ccccc21 (stereo not drawn),26,-4,96*,-32,0
O=[N+]([O-])c1ccc(-c2ccn[nH]2)o1,-129*,2,19,-3,0
COC(=O)c1ccccc1N(C)S(=O)(=O)c1cc2c3c(c1)CCC(=O)N3CCC2,5,.,.,.,.
O=C(c1cc(F)c(F)cc1Cl)N1CCN(CCc2ccccc2)CC1,-5,.,.,.,.
Cc1ccc2[nH]c3c(NCc4ccco4)ncnc3c2c1,9,-2,59*,2,-1
Cc1ccc2c(c1)N(CC(=O)OC(CC(C)C)C(=O)NC1CCCC1)C(=O)CO2 (stereo not drawn),9,0,90*,3,0
Cc1cc(C)n(-c2ccc(C(=O)Nc3cccnc3)cc2)n1,15,1,-25,10,.
COC(=O)c1cc2c(=O)n3ccccc3nc2n(C(C)C)c1=N,.,12*,1,-28,0
Cn1c(CCNC(=O)c2ccco2)nc2cc(NC(=O)c3ccccc3Cl)ccc21,14,.,.,.,.
CCOC(=O)c1[nH]c2ccccc2c1NC(=O)CC,23,0,55*,-11,0
COc1ccccc1CCN=C(N)NS(=O)(=O)c1ccc(C)c(C)c1,8,.,.,.,.
O=C(C#Cc1ccccc1)c1ccco1,-94*,.,.,.,.
